Screens from PubChem.
In the library only some 1.3% were active in any assay of this set; here they are far more common.
PTHR1 agonist: qHTS for PTHR1 Agonists: Primary Screen | 0.075% of 410,000 active | Potency, µM (series often up to 115 µM), inactives show top-dose activation, usual class: activators | HEK293 GP2 PTHR1 cells, GloSensor cAMP luminescence, 1 h; note: potency is the fitted concentration of half-maximal effect; nearly all actives have a fitted effect of over 55% in size
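HEK-293-derived GP2 cells expressing PTHR1 and a GloSensor cAMP reporter, 3,000/well, plated overnight, given luciferin plus IBMX (each 0.5 mM as added) for 1 h at 37 °C, then compound for 1 h at 37 °C. Luminescence was read after 15 min at room temperature.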
Giardia killer: Small Molecules that selectively kill Giardia lamblia: qHTS. AID 540267, 2011. 0.15% of 340,000 active. activity change, % at 7.66 µM, hits read low. Giardia lamblia trophozoite viability; in the data active = activity change below about -80%; inconclusive = between about -30% and that limit;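 note: parasites exposed to compound for two days anaerobically before the ATP read; % is set by controls: 0 for no effect and ±100 for the full control effect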
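Trophozoites 100 cells/well + cpd; 48 hrs, 37 deg C, anaerobic. ATPLite 1-Step added, 15-30 min RT, luminescence read (ATP-based viability).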
PINK1 modulator: A Quantitative High throughput Screen to Identify Chemical Modulators of PINK1 Expression | PINK1 immunofluorescence, high-content cytometry, 24 h | Potency, µM (series often up to 76.6 µM), inactives show at the highest dose activation (PINK1 increase), usual class: activators | 0.2% of 410,000 active | AID 624263, 2012; active = well fitted activation curve with a large enough effect; inconclusive = small, poorly fitted or top-dose-only effect; cell line not stated here; note: potency is the fitted concentration of half-maximal effect; % of control where 0% means no effect; nearly all actives have a fitted effect of over 65% in size
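Stable cell line, 250 cells/well, 12 h attachment; compounds pinned at 5 concentrations, 24 h; CCCP control. Fixed with nuclear dye, primary antibodies 12 h at 10 degrees C, secondary plus cell stain; laser-scanning cytometer read.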
ERG-DNA inh: qHTS for Small Molecule Inhibitors of the ERG Ets/DNA interaction | Transcriptional regulator ERG (Homo sapiens), P11308 | fluorescence polarization, His-ERG Ets domain / labelled DNA | Potency, µM (series often up to 76.9 µM), without a hit: at the top dose FP activity, negative = inhibition, actives largely listed as inhibitors | 0.028% of 370,000 active; active = well fitted inhibition curve with a large enough effect in the polarisation, with a control signal flat; inconclusive = small, poorly fitted or top-dose-only effect, or effect the other way, or a change in a side signal; inactive = no such curve, though single readings can be large or run the other way; the % refers to the polarisation;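 note: polarization taken with two DNA probes labelled with fluorescein and Texas red; potency is the fitted concentration of half-maximal effect; % of control where 0% means no effect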
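His-tagged ERG Ets domain (1 uM in the protein solution; 300mM KCl, 50mM Tris-HCl, 1mM EDTA, 1mM DTT, pH 7.5) received compound, then a probe mix of 5 nM fluorescein-DNA and 100nM Texas-615-DNA. Fluorescence polarization was read for both dyes.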
miR-21 act: qHTS Assay for Modulators of miRNAs and/orActivators of miR-21; Potency, µM (titrated, usually from 38.3 µM), for the others: at the highest dose activity change, positive = activation, hits mostly activators; HeLa miR-21 FLuc reporter, luciferase, 48 h; 340,000 tested, under 10 active;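 note: % of control where 0% means no effect; miR-21 action dims this reporter so a rising signal means less miR-21 action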
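Compounds were titrated across several concentrations (up to approximately 40 uM) and incubated 48 hours with HeLa miR-21-FLuc reporter cells (miR-21 target sequence downstream of FLuc, endogenous miR-21). Readout was firefly luciferase luminescence after lytic detection reagent.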
12-LOX inh: Primary qHTS assay for inhibitors of human arachidonate 12S-lipoxygenase (ALOX12): Round 2; purified 12hLO, xylenol orange hydroperoxide absorbance; Potency, µM (titrated, usually from 108 µM), for the others: at the highest dose activity change, negative = inhibition, usual class: inhibitors; 1.1% of 580,000 active; AID 1671190, 2021; note: potency is the fitted concentration of half-maximal effect; % is set by controls: 0 for no effect and ±100 for the full control effect
Target sequence (P18054 whole entry, looked up): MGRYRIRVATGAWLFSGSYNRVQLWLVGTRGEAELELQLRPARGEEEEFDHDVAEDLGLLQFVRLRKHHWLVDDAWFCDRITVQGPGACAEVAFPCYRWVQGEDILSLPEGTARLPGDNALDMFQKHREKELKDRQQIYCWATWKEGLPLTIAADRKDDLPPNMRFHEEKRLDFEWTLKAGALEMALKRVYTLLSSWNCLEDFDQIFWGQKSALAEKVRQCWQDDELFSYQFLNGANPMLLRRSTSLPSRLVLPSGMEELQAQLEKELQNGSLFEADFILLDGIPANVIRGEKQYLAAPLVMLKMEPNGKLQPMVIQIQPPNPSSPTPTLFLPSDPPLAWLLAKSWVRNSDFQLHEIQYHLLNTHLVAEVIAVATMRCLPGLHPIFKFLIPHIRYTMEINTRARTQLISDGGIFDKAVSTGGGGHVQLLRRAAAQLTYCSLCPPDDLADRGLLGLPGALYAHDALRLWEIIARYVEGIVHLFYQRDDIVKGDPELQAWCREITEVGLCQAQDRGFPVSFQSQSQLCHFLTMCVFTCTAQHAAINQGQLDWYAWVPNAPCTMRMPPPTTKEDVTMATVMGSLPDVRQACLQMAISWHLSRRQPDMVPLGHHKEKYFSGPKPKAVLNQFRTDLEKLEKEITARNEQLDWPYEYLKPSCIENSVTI
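Purified human 12hLO at 150 nM in 25 mM Hepes, 0.01% Triton X-100, pH 7.0, preincubated 15 min at room temperature with compound. Reaction started with 40 uM arachidonic acid, 30 min at room temperature. Hydroperoxide measured by Fe-xylenol orange, 573/405 nm absorbance ratio.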
* hit, by the source's call; i = inactive; ? = inconclusive; . = no result given; [ ] = dose if it differs, or a comment. Unless noted, calls come from the whole dose curve; as a rule, active = well fitted curve in the direction sought with a large enough effect; inconclusive = small, poorly fitted or top-dose-only effect, or another doubt; inactive = no such curve, though single readings can be large; an effect the other way counts as inactive or inconclusive.

SMILES	PTHR1 agonist	Giardia killer	PINK1 modulator	ERG-DNA inh	miR-21 act	12-LOX inh
c1ccc(CN2CCN(CCOCCOc3ccc4c(c3)CCC4)CC2)cc1	-81%	8	-1%	-2%	-3%	50µM*
Oc1ccc(-c2csc(Nc3ccccn3)n2)cc1O	-95%	-18	27%	0%	-69%	20µM*
CC[n+]1c(C)ccc2ccccc21	.	.	.	.	.	16µM*
Cc1ncsc1CCC(=O)N1CCCC(Nc2ccc(C(C)C)cc2)C1 (stereo not given)	-15%	5	1%	-5%	6%	400%
O=C1CCc2cc(-c3csc(NC4CC4)n3)ccc2N1	.	.	.	.	.	35µM*
Cc1c(C(=O)Nc2ccc(F)cc2)cn2c(nc3ccccc32)c1C#N	-11%	-1	10%	4%	-3%	1%
CN(C1CCCCC1)S(=O)(=O)c1ccc(S(=O)(=O)N2CCCC2)cc1	3%[57.5 µM]	0	1%[38.3 µM]	.	3%	-3%[57.4 µM]
CCCN1CCN(c2cc(C(=O)O)c3cc(NC(=O)C(C)C)ccc3n2)CC1	.	.	.	.	.	11µM*
CC1CCCCC1NC(=O)COC(=O)c1c2c(nc3ccccc13)/C(=C\c1ccco1)CC2 (stereo not given)	i	1	3%	9%	.	16µM*
S=c1[nH]nc(COc2ccc(Cl)cc2)n1Cc1ccco1	-29%	1	1%	-3%	-8%	40µM*
CN1CCC2(C1)CN(Cc1ccccc1)c1ccc(C(=O)NC3CCCCC3)cc12 (stereo not given)	.	.	.	.	.	12%[176 µM]
O=C1Nc2c(Cl)cc(Cl)cc2C12Nc1ccccc1S2 (stereo not given)	.	.	.	.	.	35µM*
CC(=O)Nc1ccc(-c2cc3ccccc3o2)cc1	?	-4	17%	2%	-48%	-14%
C(=N\Nc1cccc2cccnc12)/c1c[nH]c2ccccc12	.	.	.	.	.	32µM*
Cc1noc(C)c1-c1nc(NCc2cccs2)c2ccccc2n1	.	.	3%	.	.	28µM*
O=C(C[n+]1ccccc1)c1ccc(-c2ccccc2)cc1	-5%	3	0%	-6%	-5%	-1%
O=C1ON=C(c2ccccc2)/C1=C/c1ccc(O)c(O)c1	-90%	-22	7%	6%	-28%	?
COc1ccccc1CN=c1c([N+](=O)[O-])nn(-c2ccc3c(c2)OCCO3)n1O	-4%	-90*	0%	-6%	-57%	-16%
CCCCCOc1ccc(NS(C)(=O)=O)cc1	-8%	8	-1%	-1%	-48%	9%
O=C(NC(=S)NCc1ccccc1)c1cccc(Cl)c1	-14%	-5	0%	-8%	1%	28µM*
CC1CN(Cc2c(O)ccc3c2oc(=O)c2ccccc23)CC(C)O1 (stereo not given)	-46%	6	1%	5%	21%	5.6µM*
O=c1cc(-c2ccc([N+](=O)[O-])cc2)c2cc3c(cc2[nH]1)OCCO3	-12%	9	6%	7%	-1%	-18%
COc1ccc(NC(=O)c2cc([N+](=O)[O-])ccc2O)cc1	-41%	-89*	28µM*	-15%	?	-6%
CCOc1ccc(CCN2C(=S)N([C@@H](Cc3ccccc3)CN3CCC[C@@H]3CN3C(=S)NC[C@@H]3CC(C)C)C[C@@H]2Cc2ccccc2)cc1	2%	.	2%	.	.	?
Fc1ccc(CCNC(=S)Nc2ccc(F)c(Cl)c2)cc1	-28%	2	14µM*	6%	?	?
SMILES	PTHR1 agonist	Giardia killer	PINK1 modulator	ERG-DNA inh	miR-21 act	12-LOX inh
O=C(Nc1ccc(F)c(Cl)c1)C1CCN(S(=O)(=O)c2ccc3c(c2)CCCN3C(=O)C2CCC2)CC1	-20%	.	-2%	-2%	25%	?
O=C(/C=C(/c1ccc(Cl)cc1)n1cncn1)c1ccccc1	-13%	12	2%	0%	0%	?
O=C(N/N=C/c1c(Cl)nc2ccccn2c1=O)c1cccnc1	i	-2	16%	7%	0%	3.2µM*
COC(=O)C1=C(C(=O)OC)C(c2cc(Cl)ccc2O)c2sc(=O)[nH]c2S1 (stereo not given)	-17%[57.5 µM]	0	?	26%	-3%	.
CCc1nc(NCCN2CCOCC2)c2oc3ccccc3c2n1	-5%[57.5 µM]	-9	-1%	3%	-5%	14µM*
S=C1NC2=C(CCC/C2=C\c2ccc(Cl)cc2)C(c2ccc(Cl)cc2)N1 (stereo not given)	-49%	1	-1%	-1%	6%	25µM*
Cc1ccc(/C=C2\C(=O)ON=C2c2ccccc2)o1	-24%	-8	1%	0%	0%	?
Cc1ccc(/C=C2\SC(=S)N(CCCC(=O)Nc3cc(C)on3)C2=O)cc1	i	-15	-1%	8%	15%	1%
CCOC(=O)c1ccc(N2N=C(C)/C(=C/C=C/c3ccco3)C2=O)cc1	-6%[57.5 µM]	-5	11%	-4%	-8%	-15%
CCCSc1ncc(Cl)c(C(=O)Nc2sc3c(c2C(=O)NCCCOC)CCCC3)n1	.	.	2%	.	.	.
COc1ccc(/C(C)=N/NC(=S)Nc2cc(C)ccc2C)cc1	?	1	0%	2%	21%	45µM*
CCN(CC)C(=O)[C@H]1C[C@H](CC(=O)NCC23CC4CC(CC(C4)C2)C3)C(=O)N2CCc3c([nH]c4ccc(Cl)cc34)[C@]12C	-9%	2	?	3%	.	?
C=CCSC1=N/C(=C\C=C\c2ccccc2)C(=O)S1	.	.	.	.	.	14µM*
CC(C)(C)NC(=O)C(c1cccc2ccccc12)n1c(=O)c(-c2ccccc2)nc2ccccc21 (stereo not given)	9%	.	.	.	.	-5%
O=C(NCCNC(=O)Nc1ccc(Cl)cc1)Nc1ccc(Cl)cc1	i	1	4%	4%	.	13µM*
O=C(CC1Sc2ccccc2NC1=O)NNc1ccc(Cl)cc1Cl (stereo not given)	i	-2	12%	-3%	.	-21%
CCOC(=O)c1cccn1C1C(=O)N(Cc2ccc(Cl)nc2)c2c(F)cccc21 (stereo not given)	.	.	.	.	.	56µM*
O=C(COC(=O)c1c2c(nc3ccccc13)/C(=C\c1ccco1)CC2)NC1CCCC1	-13%	0	2%	7%	.	7.1µM*
COc1cccc(C2CC(=O)N3CN(C4CCCCC4)CSC3=C2C#N)c1 (stereo not given)	i	.	1%	-2%	-2%	13µM*
O=C(Nc1ccc(Br)cc1)c1cc(-c2cccs2)on1	-72%	-13	3%	4%	-5%	-13%
